# Key:
# Assay in all cases: DAPPL (digital affinity profiling via proximity ligation, sequencing); 10 mM Tris-HCl pH 7.5, 50 mM NaCl, 1 mM DTT, 4% glycerol, room temperature, 30 min; GST-TFs on glutathione beads, 16-mer random dsDNA library, 0.1% formaldehyde crosslink after washing; high values mean tight binding
# FLI1 = biological target: T1, FLI1 (Homo sapiens, UniProt Q01543 1-452); settings: protein: recombinant; tags: N-terminal GST; dsDNA, one strand shown
# T1 sequence: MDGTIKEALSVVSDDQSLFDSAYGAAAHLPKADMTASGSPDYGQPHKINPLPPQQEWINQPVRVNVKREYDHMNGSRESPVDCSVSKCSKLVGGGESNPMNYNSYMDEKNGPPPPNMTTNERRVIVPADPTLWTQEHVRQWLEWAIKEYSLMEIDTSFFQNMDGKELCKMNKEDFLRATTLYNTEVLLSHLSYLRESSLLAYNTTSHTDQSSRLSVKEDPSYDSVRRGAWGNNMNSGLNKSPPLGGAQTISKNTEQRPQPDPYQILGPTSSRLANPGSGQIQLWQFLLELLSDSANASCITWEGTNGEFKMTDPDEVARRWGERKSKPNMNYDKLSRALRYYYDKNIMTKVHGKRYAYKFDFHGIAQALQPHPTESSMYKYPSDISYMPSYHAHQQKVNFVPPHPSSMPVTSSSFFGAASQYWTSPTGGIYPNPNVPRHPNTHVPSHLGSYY
# Outline: (§1)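 The binding signal reported is, for every hexamer, its read frequency for a factor over its read frequency for the tag-only sample. Reads came from pools of yeast-expressed, GST-fused human transcription factors on glutathione beads, barcoded with DNA and mixed with that sample, which were incubated with 200 nmole of a random double-stranded 16-mer DNA library in Tris/NaCl/DTT/glycerol buffer at room temperature for 30 min. After washing, the pools were crosslinked with 0.1% formaldehyde, proximity-ligated with BsaI/T4 ligase for 1 h at 37 °C, PCR-amplified and sequenced on an Illumina NextSeq500.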
# ELK1 = biological target: T2, ELK1 (Homo sapiens, UniProt P19419 1-428); settings: protein: recombinant; tags: N-terminal GST; dsDNA, one strand shown
# T2 sequence: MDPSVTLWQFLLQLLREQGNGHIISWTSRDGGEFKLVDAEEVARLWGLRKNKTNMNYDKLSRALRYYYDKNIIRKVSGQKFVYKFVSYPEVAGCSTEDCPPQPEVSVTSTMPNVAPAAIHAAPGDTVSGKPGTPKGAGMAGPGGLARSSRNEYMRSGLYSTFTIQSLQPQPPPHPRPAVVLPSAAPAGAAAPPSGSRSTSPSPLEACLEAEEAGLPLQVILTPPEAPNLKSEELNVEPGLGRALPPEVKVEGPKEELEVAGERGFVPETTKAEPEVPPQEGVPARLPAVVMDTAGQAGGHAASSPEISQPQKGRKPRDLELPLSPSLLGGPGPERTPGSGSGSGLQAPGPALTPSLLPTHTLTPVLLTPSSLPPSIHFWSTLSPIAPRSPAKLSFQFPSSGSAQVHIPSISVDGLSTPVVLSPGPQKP
# Outline: as §1
# GABPA = biological target: T3, GABPA (Homo sapiens, UniProt Q06546 1-454); settings: protein: recombinant; tags: N-terminal GST; dsDNA, one strand shown
# T3 sequence: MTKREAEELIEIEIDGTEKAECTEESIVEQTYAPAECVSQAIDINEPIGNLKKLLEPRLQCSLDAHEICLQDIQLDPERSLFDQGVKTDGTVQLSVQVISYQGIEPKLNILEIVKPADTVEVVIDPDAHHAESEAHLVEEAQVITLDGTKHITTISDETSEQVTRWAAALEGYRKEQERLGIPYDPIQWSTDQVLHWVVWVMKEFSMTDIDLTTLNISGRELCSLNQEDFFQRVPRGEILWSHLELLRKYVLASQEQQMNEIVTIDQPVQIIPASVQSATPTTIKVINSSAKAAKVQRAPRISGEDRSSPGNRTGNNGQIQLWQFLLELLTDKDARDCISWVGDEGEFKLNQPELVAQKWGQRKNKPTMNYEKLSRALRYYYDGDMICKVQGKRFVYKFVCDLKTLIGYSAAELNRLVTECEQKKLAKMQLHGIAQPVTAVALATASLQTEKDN
# Outline: as §1
# ERG = biological target: T4, ERG (Homo sapiens, UniProt P11308 1-479); settings: protein: recombinant; tags: N-terminal GST; dsDNA, one strand shown
# T4 sequence: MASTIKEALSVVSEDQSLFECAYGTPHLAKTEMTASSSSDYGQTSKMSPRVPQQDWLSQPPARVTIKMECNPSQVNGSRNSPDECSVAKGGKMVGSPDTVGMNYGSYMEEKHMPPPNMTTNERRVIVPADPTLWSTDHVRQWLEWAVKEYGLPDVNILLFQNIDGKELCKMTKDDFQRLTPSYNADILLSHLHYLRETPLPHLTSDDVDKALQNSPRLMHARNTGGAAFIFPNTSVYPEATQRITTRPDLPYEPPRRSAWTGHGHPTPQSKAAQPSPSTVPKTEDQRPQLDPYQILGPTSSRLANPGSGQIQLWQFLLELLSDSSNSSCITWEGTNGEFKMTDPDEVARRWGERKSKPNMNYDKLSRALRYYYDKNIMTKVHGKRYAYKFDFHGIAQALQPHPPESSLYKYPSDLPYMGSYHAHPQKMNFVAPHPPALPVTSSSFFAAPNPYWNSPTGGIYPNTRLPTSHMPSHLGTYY
# Outline: as §1
# ELF1 = ELF1 (Homo sapiens, UniProt P32519 1-619); settings: protein: recombinant; tags: N-terminal GST; dsDNA, one strand shown
# Sequence of ELF1 (P32519 whole entry): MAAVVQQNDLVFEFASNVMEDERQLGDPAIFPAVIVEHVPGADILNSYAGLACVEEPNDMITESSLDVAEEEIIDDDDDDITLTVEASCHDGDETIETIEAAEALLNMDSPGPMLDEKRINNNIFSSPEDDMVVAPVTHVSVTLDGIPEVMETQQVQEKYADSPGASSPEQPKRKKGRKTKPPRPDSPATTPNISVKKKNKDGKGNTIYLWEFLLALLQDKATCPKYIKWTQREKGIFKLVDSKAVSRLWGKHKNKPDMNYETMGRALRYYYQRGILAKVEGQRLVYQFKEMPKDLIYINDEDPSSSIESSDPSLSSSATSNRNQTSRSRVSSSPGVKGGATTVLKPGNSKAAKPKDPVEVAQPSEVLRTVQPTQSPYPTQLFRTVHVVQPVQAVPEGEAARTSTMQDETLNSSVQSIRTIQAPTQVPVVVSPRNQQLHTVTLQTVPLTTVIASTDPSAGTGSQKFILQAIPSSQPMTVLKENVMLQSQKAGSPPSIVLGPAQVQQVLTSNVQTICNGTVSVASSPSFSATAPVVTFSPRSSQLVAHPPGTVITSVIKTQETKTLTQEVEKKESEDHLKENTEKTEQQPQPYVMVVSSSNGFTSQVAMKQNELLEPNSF
# Outline: as §1
# EHF = biological target: T5, EHF (Homo sapiens, UniProt Q9NZC4 1-300); settings: protein: recombinant; tags: N-terminal GST; dsDNA, one strand shown
# T5 sequence: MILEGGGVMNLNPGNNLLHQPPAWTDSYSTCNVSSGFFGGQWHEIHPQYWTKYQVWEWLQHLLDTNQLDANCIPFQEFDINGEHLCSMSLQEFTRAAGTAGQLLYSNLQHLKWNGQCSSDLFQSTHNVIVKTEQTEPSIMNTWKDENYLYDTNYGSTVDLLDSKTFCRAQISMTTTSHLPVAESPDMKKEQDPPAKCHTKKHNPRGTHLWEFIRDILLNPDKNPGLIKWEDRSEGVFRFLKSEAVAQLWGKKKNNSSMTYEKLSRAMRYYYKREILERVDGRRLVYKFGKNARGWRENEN
# Outline: as §1
# SPI1 = SPI1 (Homo sapiens, UniProt P17947 1-270); settings: protein: recombinant; tags: N-terminal GST; dsDNA, one strand shown
# Outline: as §1
# SPIB = SPIB (Homo sapiens, UniProt Q01892 1-262); settings: protein: recombinant; tags: N-terminal GST; dsDNA, one strand shown
# Sequence of SPIB (Q01892 whole entry): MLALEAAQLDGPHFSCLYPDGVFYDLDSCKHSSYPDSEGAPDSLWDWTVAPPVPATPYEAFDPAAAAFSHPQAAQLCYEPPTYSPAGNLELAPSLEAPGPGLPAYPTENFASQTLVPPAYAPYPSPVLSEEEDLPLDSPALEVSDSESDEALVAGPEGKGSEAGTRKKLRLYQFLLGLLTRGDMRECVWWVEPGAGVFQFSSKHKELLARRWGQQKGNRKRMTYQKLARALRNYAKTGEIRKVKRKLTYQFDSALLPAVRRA
# Outline: as §1
# ELK3 = biological target: T6, ELK3 (Homo sapiens, UniProt P41970 1-407); settings: protein: recombinant; tags: N-terminal GST; dsDNA, one strand shown
# T6 sequence: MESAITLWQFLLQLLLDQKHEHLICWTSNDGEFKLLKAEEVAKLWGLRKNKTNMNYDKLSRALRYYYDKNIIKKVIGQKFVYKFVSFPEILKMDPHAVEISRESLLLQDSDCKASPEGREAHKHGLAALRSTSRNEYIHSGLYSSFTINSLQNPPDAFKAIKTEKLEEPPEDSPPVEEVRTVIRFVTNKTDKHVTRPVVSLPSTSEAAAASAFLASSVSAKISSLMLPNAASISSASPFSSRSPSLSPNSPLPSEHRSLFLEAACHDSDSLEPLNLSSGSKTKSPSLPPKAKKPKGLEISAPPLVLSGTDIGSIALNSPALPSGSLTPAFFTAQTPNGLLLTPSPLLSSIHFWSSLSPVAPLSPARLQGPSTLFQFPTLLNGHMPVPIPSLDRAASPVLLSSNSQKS
# Outline: as §1
# FEV = biological target: T7, FEV (Homo sapiens, UniProt Q99581 1-238); settings: protein: recombinant; tags: N-terminal GST; dsDNA, one strand shown
# T7 sequence: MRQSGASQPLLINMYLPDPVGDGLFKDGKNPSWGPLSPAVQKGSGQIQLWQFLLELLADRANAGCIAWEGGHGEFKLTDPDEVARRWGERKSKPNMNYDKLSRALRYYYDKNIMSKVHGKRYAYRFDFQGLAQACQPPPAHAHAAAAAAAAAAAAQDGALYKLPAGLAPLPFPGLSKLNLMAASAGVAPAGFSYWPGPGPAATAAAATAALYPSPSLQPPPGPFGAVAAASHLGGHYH
# Outline: as §1
# ETV5 = ETV5 (Homo sapiens, UniProt P41161 1-510); settings: protein: recombinant; tags: N-terminal GST; dsDNA, one strand shown
# Sequence of ETV5 (P41161 whole entry): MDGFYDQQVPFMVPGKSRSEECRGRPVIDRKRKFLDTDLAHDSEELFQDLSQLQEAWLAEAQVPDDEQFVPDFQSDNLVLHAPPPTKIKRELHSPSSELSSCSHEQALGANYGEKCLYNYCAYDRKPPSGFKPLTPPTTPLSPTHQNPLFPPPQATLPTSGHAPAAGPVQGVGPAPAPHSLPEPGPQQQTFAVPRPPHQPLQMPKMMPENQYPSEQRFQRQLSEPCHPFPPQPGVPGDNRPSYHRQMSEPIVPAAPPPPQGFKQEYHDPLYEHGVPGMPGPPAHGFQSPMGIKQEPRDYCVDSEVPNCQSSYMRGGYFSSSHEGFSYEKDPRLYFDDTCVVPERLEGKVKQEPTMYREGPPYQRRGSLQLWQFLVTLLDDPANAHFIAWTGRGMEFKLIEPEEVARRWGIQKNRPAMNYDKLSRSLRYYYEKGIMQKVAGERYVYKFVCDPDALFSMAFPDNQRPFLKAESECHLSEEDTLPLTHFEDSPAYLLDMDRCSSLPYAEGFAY
# Outline: as §1
# HSF1 = HSF1 (Homo sapiens, UniProt Q00613 1-529); settings: protein: recombinant; tags: N-terminal GST; chain copies: 3; dsDNA, one strand shown
# Sequence of HSF1 (Q00613 whole entry): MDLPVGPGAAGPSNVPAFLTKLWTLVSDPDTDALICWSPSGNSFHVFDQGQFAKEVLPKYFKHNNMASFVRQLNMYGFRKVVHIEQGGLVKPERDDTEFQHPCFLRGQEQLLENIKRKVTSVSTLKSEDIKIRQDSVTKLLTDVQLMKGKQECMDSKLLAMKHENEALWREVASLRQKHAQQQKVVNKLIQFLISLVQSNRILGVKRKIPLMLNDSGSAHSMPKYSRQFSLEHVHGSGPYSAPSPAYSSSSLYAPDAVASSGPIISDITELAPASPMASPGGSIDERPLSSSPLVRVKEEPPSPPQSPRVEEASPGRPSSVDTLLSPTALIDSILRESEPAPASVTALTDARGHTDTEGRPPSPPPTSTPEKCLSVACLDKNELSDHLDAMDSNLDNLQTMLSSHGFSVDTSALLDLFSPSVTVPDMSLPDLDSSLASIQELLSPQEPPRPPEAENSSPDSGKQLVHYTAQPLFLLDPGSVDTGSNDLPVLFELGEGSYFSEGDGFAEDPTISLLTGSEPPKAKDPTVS
# Outline: as §1
# SPIC = biological target: T8, SPIC (Homo sapiens, UniProt Q8N5J4 1-248); settings: protein: recombinant; tags: N-terminal GST; dsDNA, one strand shown
# T8 sequence: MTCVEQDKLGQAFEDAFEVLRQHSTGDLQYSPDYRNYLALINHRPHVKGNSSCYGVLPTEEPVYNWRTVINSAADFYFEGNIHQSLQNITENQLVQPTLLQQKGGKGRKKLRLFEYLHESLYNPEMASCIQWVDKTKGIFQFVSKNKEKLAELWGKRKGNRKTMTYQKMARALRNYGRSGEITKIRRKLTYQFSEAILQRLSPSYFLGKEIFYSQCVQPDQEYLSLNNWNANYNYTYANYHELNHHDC
# Outline: as §1
# ELF4 = ELF4 (Homo sapiens, UniProt Q99607 1-663); settings: protein: recombinant; tags: N-terminal GST; dsDNA, one strand shown
# Sequence of ELF4 (Q99607 whole entry): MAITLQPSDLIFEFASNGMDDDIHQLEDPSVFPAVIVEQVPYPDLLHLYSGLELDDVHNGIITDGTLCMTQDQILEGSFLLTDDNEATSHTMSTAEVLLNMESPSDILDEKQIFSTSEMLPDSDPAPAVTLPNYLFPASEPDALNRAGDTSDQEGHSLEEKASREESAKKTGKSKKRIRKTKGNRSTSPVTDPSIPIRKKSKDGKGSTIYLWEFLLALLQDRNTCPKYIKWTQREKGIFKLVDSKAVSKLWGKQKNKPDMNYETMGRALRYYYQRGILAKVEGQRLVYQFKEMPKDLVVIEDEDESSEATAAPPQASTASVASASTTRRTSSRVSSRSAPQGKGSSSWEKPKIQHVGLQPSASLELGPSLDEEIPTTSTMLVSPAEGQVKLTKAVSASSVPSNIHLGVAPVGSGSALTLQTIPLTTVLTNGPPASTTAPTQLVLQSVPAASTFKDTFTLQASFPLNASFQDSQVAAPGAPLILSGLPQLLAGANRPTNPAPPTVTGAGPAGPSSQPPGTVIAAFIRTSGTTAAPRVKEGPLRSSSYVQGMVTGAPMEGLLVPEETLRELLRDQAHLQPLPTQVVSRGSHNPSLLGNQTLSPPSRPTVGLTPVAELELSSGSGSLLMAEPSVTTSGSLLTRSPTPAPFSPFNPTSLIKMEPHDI
# Outline: as §1
# ELK4 = biological target: T9, ELK4 (Homo sapiens, UniProt P28324-2 1-405); settings: protein: recombinant; tags: N-terminal GST; dsDNA, one strand shown
# T9 sequence: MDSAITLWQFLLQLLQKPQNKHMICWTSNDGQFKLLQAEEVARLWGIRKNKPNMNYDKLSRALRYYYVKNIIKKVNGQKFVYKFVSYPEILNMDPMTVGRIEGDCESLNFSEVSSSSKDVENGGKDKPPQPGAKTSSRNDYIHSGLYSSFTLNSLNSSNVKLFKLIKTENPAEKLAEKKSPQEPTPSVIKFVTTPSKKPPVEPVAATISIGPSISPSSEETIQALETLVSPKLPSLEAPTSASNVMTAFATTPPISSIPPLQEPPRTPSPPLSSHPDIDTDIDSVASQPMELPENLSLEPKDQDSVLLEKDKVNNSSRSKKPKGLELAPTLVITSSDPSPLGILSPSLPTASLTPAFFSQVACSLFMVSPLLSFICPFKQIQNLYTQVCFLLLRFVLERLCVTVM
# Outline: as §1
# ETV2 = biological target: T10, ETV2 (Homo sapiens, UniProt O00321 1-342); settings: protein: recombinant; tags: N-terminal GST; dsDNA, one strand shown
# T10 sequence: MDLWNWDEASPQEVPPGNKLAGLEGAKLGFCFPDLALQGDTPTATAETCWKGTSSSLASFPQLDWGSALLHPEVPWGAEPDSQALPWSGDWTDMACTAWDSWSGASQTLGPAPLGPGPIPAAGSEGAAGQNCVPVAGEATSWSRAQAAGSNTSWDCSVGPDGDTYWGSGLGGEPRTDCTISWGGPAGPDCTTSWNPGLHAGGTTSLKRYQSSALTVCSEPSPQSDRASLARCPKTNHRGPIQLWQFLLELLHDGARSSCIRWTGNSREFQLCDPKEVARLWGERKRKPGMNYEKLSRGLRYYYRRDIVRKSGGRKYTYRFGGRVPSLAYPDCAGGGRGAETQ
# Outline: as §1
# ELF3 = biological target: T11, ELF3 (Homo sapiens, UniProt P78545 1-371); settings: protein: recombinant; tags: N-terminal GST; dsDNA, one strand shown
# T11 sequence: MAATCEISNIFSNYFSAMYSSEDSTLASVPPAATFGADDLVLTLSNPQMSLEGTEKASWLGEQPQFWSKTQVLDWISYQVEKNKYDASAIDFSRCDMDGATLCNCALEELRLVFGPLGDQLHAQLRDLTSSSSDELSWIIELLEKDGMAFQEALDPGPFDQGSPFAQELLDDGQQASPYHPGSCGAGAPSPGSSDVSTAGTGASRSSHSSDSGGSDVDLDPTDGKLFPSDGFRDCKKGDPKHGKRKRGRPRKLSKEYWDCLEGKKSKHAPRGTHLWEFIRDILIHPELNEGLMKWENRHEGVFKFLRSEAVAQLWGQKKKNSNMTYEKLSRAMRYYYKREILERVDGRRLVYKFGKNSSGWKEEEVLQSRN
# Outline: as §1
# CRX = CRX (Homo sapiens, UniProt O43186 1-299); settings: protein: recombinant; tags: N-terminal GST; dsDNA, one strand shown
# Sequence of CRX (O43186 whole entry): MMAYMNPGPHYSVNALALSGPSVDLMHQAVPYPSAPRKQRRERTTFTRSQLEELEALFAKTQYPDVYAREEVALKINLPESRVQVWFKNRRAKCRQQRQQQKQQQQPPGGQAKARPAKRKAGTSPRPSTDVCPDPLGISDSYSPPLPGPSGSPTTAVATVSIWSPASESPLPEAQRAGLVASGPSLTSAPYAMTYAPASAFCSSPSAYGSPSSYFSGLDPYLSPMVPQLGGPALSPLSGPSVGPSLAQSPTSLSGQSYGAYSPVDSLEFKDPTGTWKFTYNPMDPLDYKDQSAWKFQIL
# Outline: as §1
# ETV1 = ETV1 (Homo sapiens, UniProt P50549 1-477); settings: protein: recombinant; tags: N-terminal GST; dsDNA, one strand shown
# Sequence of ETV1 (P50549 whole entry): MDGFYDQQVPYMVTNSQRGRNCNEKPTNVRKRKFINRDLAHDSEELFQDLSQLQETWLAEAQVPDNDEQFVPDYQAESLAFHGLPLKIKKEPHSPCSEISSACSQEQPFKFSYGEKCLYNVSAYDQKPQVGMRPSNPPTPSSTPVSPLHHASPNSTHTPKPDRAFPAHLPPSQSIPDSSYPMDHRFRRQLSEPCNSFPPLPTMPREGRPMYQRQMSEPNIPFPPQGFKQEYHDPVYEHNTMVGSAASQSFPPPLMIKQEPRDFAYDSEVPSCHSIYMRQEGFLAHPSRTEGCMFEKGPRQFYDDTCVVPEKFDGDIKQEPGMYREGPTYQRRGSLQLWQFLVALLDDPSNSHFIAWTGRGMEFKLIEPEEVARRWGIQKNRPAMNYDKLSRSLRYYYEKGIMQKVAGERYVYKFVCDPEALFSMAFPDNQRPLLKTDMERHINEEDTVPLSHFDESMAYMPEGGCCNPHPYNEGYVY
# Outline: as §1
sequence,measurement,setting,value
ACTCAA,binding signal,FLI1,"1.19 fold enrichment (6-mer frequency, TF over GST control)"
same,binding signal,ELK1,"1.23 fold enrichment (6-mer frequency, TF over GST control)"
same,binding signal,GABPA,"1.22 fold enrichment (6-mer frequency, TF over GST control)"
same,binding signal,ERG,"1.21 fold enrichment (6-mer frequency, TF over GST control)"
same,binding signal,ELF1,"1.22 fold enrichment (6-mer frequency, TF over GST control)"
same,binding signal,EHF,"1.18 fold enrichment (6-mer frequency, TF over GST control)"
same,binding signal,SPI1,"1.24 fold enrichment (6-mer frequency, TF over GST control)"
same,binding signal,SPIB,"1.23 fold enrichment (6-mer frequency, TF over GST control)"
same,binding signal,ELK3,"1.31 fold enrichment (6-mer frequency, TF over GST control)"
same,binding signal,FEV,"1.23 fold enrichment (6-mer frequency, TF over GST control)"
same,binding signal,ETV5,"1.16 fold enrichment (6-mer frequency, TF over GST control)"
same,binding signal,HSF1,"1.07 fold enrichment (6-mer frequency, TF over GST control)"
same,binding signal,SPIC,"1.17 fold enrichment (6-mer frequency, TF over GST control)"
same,binding signal,ELF4,"1.16 fold enrichment (6-mer frequency, TF over GST control)"
same,binding signal,ELK4,"1.18 fold enrichment (6-mer frequency, TF over GST control)"
same,binding signal,ETV2,"1.15 fold enrichment (6-mer frequency, TF over GST control)"
same,binding signal,ELF3,"1.12 fold enrichment (6-mer frequency, TF over GST control)"
same,binding signal,CRX,"1.12 fold enrichment (6-mer frequency, TF over GST control)"
same,binding signal,ETV1,"1.15 fold enrichment (6-mer frequency, TF over GST control)"
